Test results taken from the supplement of paper PMC11732987, “Enantioselective OTUD7B fragment discovery through chemoproteomics screening and high-throughput optimisation” (Communications Chemistry, 2025).

How the values were obtained:
Assay in all cases: log2 ratio of Biotin-Ahx-Ub-VS probe labelling (fragment/DMSO); higher = less target engagement (more negative = stronger competition), active = hit call of the paper (q ≤ 0.05, log2 ratio ≤ -1)
Conditions in all cases: compound concentration: 200 uM; treatment time: 3 h
USP34 = USP34 (UniProt Q70CQ2)
Sequence of USP34 (Q70CQ2 whole entry, the tested form may be a part): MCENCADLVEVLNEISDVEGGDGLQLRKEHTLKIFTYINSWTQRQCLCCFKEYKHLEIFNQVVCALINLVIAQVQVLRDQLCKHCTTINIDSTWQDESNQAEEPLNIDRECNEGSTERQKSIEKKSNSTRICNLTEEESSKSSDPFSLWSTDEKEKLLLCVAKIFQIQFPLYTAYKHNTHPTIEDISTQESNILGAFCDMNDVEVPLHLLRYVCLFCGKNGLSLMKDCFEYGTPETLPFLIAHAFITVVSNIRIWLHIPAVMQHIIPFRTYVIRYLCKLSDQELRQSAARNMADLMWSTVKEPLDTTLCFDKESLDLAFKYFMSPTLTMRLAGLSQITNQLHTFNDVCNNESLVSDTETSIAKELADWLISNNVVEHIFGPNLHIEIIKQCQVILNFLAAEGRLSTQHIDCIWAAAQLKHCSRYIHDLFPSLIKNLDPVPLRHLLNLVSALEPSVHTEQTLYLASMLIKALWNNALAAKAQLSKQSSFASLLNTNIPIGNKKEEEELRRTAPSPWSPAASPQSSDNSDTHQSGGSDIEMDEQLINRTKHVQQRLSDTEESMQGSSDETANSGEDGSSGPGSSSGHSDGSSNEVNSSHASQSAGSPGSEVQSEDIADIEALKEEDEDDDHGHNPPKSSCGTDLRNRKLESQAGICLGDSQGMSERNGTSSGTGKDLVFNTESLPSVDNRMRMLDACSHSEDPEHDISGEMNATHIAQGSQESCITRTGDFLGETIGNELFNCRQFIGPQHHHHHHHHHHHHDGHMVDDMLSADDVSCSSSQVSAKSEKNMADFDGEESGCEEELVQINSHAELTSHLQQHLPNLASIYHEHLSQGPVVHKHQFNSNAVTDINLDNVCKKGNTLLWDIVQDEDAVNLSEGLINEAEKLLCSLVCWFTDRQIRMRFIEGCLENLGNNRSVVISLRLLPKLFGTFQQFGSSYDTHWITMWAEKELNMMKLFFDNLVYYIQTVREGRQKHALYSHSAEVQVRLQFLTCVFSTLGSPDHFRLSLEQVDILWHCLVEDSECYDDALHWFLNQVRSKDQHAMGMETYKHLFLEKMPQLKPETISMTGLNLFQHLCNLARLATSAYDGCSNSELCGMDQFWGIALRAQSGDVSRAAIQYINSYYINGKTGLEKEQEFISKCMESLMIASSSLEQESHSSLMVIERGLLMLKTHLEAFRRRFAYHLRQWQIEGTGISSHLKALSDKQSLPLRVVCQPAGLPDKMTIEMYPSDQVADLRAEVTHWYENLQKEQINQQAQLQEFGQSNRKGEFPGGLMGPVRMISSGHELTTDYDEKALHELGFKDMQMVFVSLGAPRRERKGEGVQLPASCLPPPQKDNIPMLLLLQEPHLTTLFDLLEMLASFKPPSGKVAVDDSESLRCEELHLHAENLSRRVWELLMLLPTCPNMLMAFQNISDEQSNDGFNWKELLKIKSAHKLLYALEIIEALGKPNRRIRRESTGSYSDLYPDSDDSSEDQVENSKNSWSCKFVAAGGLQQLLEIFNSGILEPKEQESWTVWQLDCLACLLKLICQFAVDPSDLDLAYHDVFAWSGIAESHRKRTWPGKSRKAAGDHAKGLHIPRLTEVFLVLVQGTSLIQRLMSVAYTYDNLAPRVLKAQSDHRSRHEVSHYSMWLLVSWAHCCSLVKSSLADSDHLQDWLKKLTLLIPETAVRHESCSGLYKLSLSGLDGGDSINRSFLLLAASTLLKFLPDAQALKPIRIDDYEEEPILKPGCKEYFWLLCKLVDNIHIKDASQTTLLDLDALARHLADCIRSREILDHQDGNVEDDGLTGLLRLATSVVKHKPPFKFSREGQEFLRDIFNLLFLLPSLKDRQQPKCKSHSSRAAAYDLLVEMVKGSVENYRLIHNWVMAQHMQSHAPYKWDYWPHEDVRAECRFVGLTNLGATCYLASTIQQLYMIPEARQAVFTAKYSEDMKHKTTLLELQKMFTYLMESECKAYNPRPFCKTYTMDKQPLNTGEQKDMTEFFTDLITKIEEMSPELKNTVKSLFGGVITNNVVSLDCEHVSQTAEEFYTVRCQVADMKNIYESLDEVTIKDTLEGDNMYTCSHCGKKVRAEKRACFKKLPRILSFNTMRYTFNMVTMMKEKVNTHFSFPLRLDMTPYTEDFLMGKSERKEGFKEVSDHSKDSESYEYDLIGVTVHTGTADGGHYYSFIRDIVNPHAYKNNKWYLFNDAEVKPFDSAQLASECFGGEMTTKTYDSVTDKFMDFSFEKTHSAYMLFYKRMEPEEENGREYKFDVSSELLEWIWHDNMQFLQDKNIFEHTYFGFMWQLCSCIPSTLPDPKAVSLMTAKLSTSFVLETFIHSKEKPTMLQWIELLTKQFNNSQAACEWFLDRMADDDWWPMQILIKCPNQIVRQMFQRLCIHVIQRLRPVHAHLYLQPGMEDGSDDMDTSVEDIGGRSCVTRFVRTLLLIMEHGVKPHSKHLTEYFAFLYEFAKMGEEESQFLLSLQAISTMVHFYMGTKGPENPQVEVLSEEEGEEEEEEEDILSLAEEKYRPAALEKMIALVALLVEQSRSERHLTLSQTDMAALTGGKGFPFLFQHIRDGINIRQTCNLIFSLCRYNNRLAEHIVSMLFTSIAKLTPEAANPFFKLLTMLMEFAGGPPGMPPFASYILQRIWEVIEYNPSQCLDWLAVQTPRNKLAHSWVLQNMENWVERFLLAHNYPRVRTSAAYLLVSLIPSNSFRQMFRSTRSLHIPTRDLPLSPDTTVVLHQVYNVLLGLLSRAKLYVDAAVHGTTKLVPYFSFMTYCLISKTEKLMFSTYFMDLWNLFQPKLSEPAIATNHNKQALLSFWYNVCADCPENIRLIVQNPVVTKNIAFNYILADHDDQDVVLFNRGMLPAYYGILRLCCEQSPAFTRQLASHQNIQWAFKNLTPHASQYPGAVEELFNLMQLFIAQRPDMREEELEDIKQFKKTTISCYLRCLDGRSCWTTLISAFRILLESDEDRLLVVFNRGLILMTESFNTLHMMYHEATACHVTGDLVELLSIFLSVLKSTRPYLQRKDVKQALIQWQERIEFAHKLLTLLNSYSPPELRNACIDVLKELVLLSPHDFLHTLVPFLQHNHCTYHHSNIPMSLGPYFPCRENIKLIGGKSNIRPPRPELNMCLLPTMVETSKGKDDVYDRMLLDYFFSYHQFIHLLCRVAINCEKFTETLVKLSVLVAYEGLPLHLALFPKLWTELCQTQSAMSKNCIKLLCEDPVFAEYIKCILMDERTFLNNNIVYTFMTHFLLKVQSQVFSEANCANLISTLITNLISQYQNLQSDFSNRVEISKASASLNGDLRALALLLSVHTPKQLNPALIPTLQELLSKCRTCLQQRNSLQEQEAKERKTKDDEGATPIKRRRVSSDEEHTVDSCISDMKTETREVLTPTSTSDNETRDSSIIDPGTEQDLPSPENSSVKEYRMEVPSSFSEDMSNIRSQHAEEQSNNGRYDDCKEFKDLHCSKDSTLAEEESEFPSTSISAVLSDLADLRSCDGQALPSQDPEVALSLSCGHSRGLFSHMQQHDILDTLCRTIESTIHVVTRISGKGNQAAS
In short: (§1)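 The table lists average log2 ratios of fragment over vehicle, from an unpaired t-test on global-median-normalised Spectronaut label-free quantities. Proteins with ≥2 unique peptides were used. Samples were HEK293T lysate (495 µg) treated in triplicate with fragment at 200 µM or vehicle for 3 h, then with Biotin-Ahx-Ub-VS (0.5 µM final) for 1 h, with labelled DUBs NeutrAvidin-enriched and run by diaPASEF LC-MS/MS.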

USP36 = molecular target: T1, USP36 (UniProt Q9P275)
T1 sequence (whole entry): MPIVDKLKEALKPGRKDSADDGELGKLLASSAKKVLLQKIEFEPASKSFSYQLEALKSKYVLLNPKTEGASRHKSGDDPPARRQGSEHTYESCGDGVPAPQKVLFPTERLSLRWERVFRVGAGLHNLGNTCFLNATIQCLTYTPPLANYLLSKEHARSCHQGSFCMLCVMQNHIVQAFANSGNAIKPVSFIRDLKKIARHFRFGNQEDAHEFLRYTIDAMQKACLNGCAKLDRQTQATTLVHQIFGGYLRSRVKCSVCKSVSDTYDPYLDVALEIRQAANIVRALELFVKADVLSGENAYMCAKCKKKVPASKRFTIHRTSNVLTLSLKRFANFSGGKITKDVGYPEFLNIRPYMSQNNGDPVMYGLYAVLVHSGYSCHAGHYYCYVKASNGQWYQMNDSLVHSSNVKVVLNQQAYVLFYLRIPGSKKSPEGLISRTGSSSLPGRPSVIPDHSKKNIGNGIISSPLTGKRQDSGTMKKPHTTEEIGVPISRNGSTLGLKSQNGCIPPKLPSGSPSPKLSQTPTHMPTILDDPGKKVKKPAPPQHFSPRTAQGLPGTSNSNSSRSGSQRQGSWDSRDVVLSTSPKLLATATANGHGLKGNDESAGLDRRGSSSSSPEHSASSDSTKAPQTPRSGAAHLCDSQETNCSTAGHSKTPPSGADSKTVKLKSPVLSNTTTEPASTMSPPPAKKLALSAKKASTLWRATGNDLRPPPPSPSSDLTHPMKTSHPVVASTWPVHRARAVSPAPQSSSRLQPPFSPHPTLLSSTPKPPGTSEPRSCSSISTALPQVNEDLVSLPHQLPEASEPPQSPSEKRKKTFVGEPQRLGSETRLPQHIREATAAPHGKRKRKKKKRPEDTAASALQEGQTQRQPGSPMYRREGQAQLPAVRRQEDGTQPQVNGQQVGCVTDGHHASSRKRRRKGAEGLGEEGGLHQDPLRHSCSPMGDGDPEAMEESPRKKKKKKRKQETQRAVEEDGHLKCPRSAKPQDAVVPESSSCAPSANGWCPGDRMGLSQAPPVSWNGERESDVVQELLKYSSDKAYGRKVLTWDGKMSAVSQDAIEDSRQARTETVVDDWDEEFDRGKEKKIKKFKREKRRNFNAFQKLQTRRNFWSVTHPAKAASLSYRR
In short: as §1

USP38 = molecular target: T2, USP38 (UniProt Q8NB14)
T2 sequence (whole entry): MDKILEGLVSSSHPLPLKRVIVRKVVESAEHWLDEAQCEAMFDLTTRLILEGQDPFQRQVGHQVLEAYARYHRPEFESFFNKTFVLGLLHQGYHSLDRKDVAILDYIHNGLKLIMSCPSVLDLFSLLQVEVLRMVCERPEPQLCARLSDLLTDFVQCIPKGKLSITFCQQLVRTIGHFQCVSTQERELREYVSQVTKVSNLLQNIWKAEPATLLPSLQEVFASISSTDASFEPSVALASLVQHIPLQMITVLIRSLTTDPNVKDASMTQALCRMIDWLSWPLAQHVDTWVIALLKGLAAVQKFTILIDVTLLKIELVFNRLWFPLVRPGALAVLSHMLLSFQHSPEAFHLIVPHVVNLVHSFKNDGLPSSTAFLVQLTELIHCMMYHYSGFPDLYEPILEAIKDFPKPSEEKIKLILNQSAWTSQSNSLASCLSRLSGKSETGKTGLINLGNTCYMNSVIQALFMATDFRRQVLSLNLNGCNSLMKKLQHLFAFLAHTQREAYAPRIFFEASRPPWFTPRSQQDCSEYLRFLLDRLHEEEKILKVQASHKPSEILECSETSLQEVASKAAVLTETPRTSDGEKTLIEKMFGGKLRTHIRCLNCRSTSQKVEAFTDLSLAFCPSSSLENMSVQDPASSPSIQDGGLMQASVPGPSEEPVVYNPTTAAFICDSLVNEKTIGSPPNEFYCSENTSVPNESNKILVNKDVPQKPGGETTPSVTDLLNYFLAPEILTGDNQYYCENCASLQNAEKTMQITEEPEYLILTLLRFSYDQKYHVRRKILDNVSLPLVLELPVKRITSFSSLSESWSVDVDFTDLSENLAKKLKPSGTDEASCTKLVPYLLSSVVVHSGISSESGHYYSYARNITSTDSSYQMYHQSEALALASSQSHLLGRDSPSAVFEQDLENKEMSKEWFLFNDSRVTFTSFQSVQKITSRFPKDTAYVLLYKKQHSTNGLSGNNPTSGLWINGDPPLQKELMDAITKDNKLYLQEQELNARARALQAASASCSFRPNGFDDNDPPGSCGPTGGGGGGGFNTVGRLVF
In short: as §1

USP39 = molecular target: T3, USP39 (UniProt Q53GS9)
T3 sequence (whole entry): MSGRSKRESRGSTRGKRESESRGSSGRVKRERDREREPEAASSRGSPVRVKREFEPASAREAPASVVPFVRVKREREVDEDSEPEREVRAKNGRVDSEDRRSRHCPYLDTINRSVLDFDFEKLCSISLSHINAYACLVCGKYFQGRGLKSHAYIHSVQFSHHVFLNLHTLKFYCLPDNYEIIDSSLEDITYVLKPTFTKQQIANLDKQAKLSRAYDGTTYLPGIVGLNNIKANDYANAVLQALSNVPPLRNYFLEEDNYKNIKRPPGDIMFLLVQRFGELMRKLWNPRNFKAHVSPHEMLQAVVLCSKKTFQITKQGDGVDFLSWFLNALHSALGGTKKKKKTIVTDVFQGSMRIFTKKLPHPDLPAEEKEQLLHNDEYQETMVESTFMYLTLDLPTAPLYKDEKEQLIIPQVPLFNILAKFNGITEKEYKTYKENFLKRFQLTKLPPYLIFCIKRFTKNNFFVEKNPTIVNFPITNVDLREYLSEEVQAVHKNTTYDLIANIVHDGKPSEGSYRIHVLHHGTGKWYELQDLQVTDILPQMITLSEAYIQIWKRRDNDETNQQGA
In short: as §1

USP4 = molecular target: T4, USP4 (UniProt Q13107)
T4 sequence (whole entry): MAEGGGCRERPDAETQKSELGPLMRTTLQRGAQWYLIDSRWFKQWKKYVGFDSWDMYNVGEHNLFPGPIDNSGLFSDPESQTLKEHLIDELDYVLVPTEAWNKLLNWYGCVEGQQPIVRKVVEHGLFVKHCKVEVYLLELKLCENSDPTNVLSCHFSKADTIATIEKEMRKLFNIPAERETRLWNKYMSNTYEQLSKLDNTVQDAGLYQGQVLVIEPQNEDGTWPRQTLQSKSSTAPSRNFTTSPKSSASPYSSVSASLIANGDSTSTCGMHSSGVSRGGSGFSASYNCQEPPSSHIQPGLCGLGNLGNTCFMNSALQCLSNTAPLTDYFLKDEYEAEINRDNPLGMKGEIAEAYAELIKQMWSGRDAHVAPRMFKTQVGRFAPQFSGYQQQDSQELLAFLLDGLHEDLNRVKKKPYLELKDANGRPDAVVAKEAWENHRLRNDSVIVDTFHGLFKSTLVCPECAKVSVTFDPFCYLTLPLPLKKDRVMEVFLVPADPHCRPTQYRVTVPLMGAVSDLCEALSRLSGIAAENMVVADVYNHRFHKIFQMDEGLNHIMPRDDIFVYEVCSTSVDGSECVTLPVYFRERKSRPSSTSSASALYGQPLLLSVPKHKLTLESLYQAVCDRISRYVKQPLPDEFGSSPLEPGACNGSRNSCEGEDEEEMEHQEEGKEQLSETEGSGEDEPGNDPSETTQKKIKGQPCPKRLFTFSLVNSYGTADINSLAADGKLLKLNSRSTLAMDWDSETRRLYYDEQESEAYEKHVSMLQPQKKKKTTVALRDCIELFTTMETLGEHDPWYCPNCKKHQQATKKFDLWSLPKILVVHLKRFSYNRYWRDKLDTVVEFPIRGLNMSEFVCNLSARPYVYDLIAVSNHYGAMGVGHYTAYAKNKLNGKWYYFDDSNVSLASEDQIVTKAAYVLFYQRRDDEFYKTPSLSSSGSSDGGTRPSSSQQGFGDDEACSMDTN
In short: as §1

Measured: log2 ratio of Biotin-Ahx-Ub-VS probe labelling

Cc1cccc2nc(CCNC(=O)CCl)cn12.Cl
inactive: USP34 -0.19 | USP36 -0.179 | USP38 -0.0583 | USP39 0.203 | USP4 -0.184
